Compound activity (PubChem BioAssay)
UBC13 inh: UBC13 polyubiquitin chain formation inhibitors, primary screen, biochemical, TR-FRET, uHTS | 330,000 compounds, 0.47% hits | Ubiquitin-conjugating enzyme E2 N (Homo sapiens), P61088 | inhibition, % at 20 µM; in the data active = inhibition above about 45%, passing the limit was not always enough
Target sequence (P61088 whole entry, looked up): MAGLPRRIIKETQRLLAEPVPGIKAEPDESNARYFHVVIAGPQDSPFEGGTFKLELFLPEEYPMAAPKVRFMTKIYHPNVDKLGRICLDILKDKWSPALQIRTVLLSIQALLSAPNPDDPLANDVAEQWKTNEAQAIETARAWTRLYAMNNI
Rce1 inhib: yeast Rce1p protease inhibitors, primary screen, biochemical, fluorescence, cell-free homogeneous; CAAX prenyl protease 2 (Saccharomyces cerevisiae (strain ATCC 204508 / S288c)), Q03530; yeast membranes, quenched prenylated peptide cleavage fluorescence; calls only; 290,000 compounds, 0.27% hits;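 active = fall in fluorescence gain of 50% or more versus controls, with final raw signal at or below 3038400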;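 note: plate controls were neutral control wells for no effect and wells lacking membranes for full effect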
Target sequence (Q03530 whole entry, looked up): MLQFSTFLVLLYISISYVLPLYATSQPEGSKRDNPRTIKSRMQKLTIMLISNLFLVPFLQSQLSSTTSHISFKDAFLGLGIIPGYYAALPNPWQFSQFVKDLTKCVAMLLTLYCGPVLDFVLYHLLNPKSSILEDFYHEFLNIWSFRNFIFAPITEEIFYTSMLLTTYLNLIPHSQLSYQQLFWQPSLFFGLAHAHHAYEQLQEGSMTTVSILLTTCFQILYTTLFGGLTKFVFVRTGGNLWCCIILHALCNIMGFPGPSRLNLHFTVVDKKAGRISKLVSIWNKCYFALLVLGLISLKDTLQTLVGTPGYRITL
MEKK3 PB1 HTS: modulators of MEKK3-MEK5 PB1 binding, primary screen, biochemical, wildtype MEKK3, multiplex bead flow cytometry, Alexa488-MEK5; Mitogen-activated protein kinase kinase kinase 3 (Homo sapiens), Q99759; bead-based flow cytometry, Alexa488-MEK5 binding to MEKK3; actives lie on both sides; 0 = blocked by unlabeled MEK5, 100 = vehicle; binding response (% of control), % at 10 µM; 290,000 compounds, 1.4% hits; AID 1529, 2009;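 active = binding response more than 3 SD above or below the average of its plate-row segment, actives on both sides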;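 note: Alexa488 bead fluorescence after subtracting the streptavidin-only scavenger bead signal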
MEKK2 mut-MEK5: MEK5 binding signal on mutant MEKK2 PB1, primary screen, biochemical, multiplex bead flow cytometry, Alexa488-MEK5; Alexa488-MEK5 binding to MEKK2 mutant; percent response, % at 10 µM; 290,000 compounds, 0.35% hits; in the data active = percent response above about 24%, passing the limit was not always enough
MEKK2wt PB1 HTS: modulators of MEK5 binding to wildtype MEKK2, primary screen, biochemical, multiplex bead flow cytometry, Alexa488-MEK5. Mitogen-activated protein kinase kinase kinase 2 (Homo sapiens), Q9Y2U5. Alexa488-MEK5 binding to MEKK2 WT; actives lie on both sides. binding response (% of control), % at 10 µM. 290,000 compounds, 1.1% hits; in the data active = binding response below about 67% or above about 130%
* = called active by the depositor; i = inactive; u = inconclusive; x = not tested or not shown; + = active, no number; [ ] = dose if it differs, or a comment. Sampled rows, rich in hits. Any-hit rate of the full collection: about 2.5%.

SMILES	UBC13 inh	Rce1 inhib	MEKK3 PB1 HTS	MEKK2 mut-MEK5	MEKK2wt PB1 HTS
CCCC(CCC)c1nc2ccncc2[nH]1	-8.1	i	99.0	-5.0	91.0
CCC1(c2ccccc2)NC(=O)N(CC(=O)Nc2ccc3c(C)cc(=O)oc3c2)C1=O (configuration not stated)	5.3	+	x	x	x
Cc1nc(NC(=O)c2cccc(-c3cc4ccccc4oc3=O)c2)ccc1Br	20.3	+	103.0	9.0	125.0
O=C(Nc1ccc(S(=O)(=O)Nc2ccccc2)cc1)C1COc2ccccc2O1 (configuration not stated)	9.8	+	98.0	-3.0	92.0
NC(=O)c1cc2cc(Cl)ccc2oc1=Nc1cccc(C(F)(F)F)c1	-6.3	i	112.0	-4.0	101.0
COc1ccc(C)cc1N(C(=O)c1snc(C(N)=O)c1N)C(C(=O)NC1CCCCC1)c1ccc(C)o1 (configuration not stated)	-2.0	i	100.0	-4.0	93.0
Cc1cc(Cn2nnnc2-c2ccncc2)cc(C)c1O	12.1	i	101.0	2.0	102.0
Fc1ccccc1CNc1nc(-c2cccnc2)nc2ccccc12	15.4	i	104.0	31.0*	21.0*[inhibitor]
Cc1ccc(C(=O)c2cc([N+](=O)[O-])ccc2N2CCOCC2)cc1C	-10.1	i	144.0*	1.0	111.0
CCN(CC)CCC(c1ccc(OC)cc1)c1c(O)cc(OC)cc1OC (configuration not stated)	22.2	i	90.0	1.0	95.0
Cc1ccc([N+](=O)[O-])cc1N(CC(=O)Nc1ccc(S(=O)(=O)Nc2cccc(C(F)(F)F)c2)cc1)S(C)(=O)=O	12.2	i	101.0	1.0	109.0
O=S(=O)(Nc1nc2ccccc2nc1N1CCN(CCO)CC1)c1cc(F)ccc1F	-10.9	x	x	x	x
Nc1ccc(-c2c3ccc(=O)cc-3oc3cc(O)ccc23)cc1C(=O)O	i	i	106.0	27.0*	132.0
CCOc1ccc2nc(N(CCN(C)C)C(=O)c3cc4ccccc4cc3OC)sc2c1	18.7	i	104.0	21.0	137.0*
CCOc1cccc2sc(N(CCN(C)C)C(=O)c3cc4ccccc4cc3OC)nc12	14.4	i	101.0	19.0	149.0*
CCOC(=O)C1CCN(c2ccc(Cl)nn2)CC1	-1.6	i	105.0	4.0	-3.0*
O=C(Nc1ncccn1)c1ccc([N+](=O)[O-])cc1	-3.1	+	97.0	-7.0	93.0
COc1ccc(C(=O)Nc2ccccc2)cc1NC(=O)c1cccs1	-7.5	i	105.0	-2.0	103.0
Cc1cccc(-c2cc3nc(-c4ccccc4)cc(N4CCC5(CC4)OCCO5)n3n2)c1	u	+	79.0	3.0	90.0
O=C(C1CCC(CNS(=O)(=O)c2cccs2)CC1)N1CCN(c2ccc(F)cc2)CC1 (configuration not stated)	-1.4	i	77.0*[inhibitor]	-20.0	94.0
Nc1ccccc1C#CC(=O)c1ccccc1	-0.6	i	104.0	3.0	105.0
C=C(C)CSc1cc(C)nc2c(-c3ccccc3)c(C)nn12	-4.0	+	100.0	5.0	98.0
Cc1ccc(/C=C/C(=O)OCC(=O)Nc2cccc(S(=O)(=O)N(C)C)c2)o1	-1.6	i	104.0	11.0	10.0*
COCC1CCCC1OS(N)(=O)=O (configuration not stated)	-1.1	i	106.0	3.0	119.0
Cc1oc(-c2ccc(Cl)cc2)nc1CN1CCC(C(=O)N2CCN(Cc3ccccc3)CC2)CC1	16.4	i	x	x	x
SMILES	UBC13 inh	Rce1 inhib	MEKK3 PB1 HTS	MEKK2 mut-MEK5	MEKK2wt PB1 HTS
CC(OC(=O)COc1ccccc1Cc1ccccc1)C(=O)N(C)c1ccccc1 (configuration not stated)	-6.0	i	x	x	x
CC(C)CNC(=O)Nc1ccc(F)c(Cl)c1	8.0	+	98.0	-3.0	100.0
CCN1C(=O)c2cccc3c(S(=O)(=O)Nc4ccccn4)ccc1c23	5.2	x	112.0	4.0	104.0
Cc1ccc(C(C)C)c(OCC(=O)N/N=C/c2cccn2C)c1	-4.5	i	92.0	-3.0	92.0
CCCOc1cc(N(CC)CC)ccc1/C=C(/C#N)c1nc2ccc(C)cc2[nH]1	-226.7	i	111.0	87.0*	57.0*
O=C(CNS(=O)(=O)c1cccc(Br)c1)NCC1CCCCC1	-0.8	i	98.0	-1.0	98.0
CN(CC(=O)Nc1cccc(F)c1)C(=O)CSc1nc2ccccc2s1	-0.5	i	x	x	x
Nc1ccc2nc(-c3ccccc3)[nH]c2c1	1.4	+	97.0	1.0	95.0
COc1ccc(S(=O)(=O)N2CCC(C(=O)NCc3cccs3)CC2)cc1	2.1	i	87.0	-14.0	81.0
Cc1cc(Br)cc(Cl)c1OC(=O)c1ccncc1	2.2	i	1.0*[inhibitor]	-39.0	1.0*[inhibitor]
Cc1nc(NC(=O)c2ccccc2)sc1Cc1ccc2c(c1)OCO2	2.2	i	102.0	5.0	111.0
C=CCSc1ncccc1C(=O)NCc1ccccc1	-1.5	i	103.0	0.0	102.0
CCN(CC)S(=O)(=O)c1ccc(OC)c(NC(=O)C2CC(=O)N(c3ccc4c(c3)OCCO4)C2)c1 (configuration not stated)	-3.6	i	0.0*[inhibitor]	-21.0	-2.0*[inhibitor]
O=C1CCCc2ccccc2N1Cc1cccc(F)c1	-4.2	i	98.0	0.0	104.0
O=c1nc(N/N=C/c2ccccn2)cn[nH]1	-4.8	x	3.0*[inhibitor]	-18.0	4.0*[inhibitor]
CCc1cccc2c1NC(=O)C21OCCO1	-1.2	i	102.0	2.0	101.0
COc1ccc(C(=O)c2cc([N+](=O)[O-])ccc2N2CCCC2)cc1	3.5	i	132.0*	1.0	106.0
CCOC(=O)/C=C/C(=O)N1CCN(C(=O)/C=C/C(=O)OCC)CC1	11.7	i	105.0	9.0	103.0
N#CC(C#N)=C(Nc1ccc(F)cc1)SCc1cccc(F)c1	-17.9	i	3.0*[inhibitor]	-16.0	4.0*[inhibitor]
COc1ccccc1-c1nnc(N)s1	-3.6	+	94.0	-3.0	97.0
Cc1ccc(NS(=O)(=O)c2ccc(NC(=O)N3CCCCC3)cc2)cc1	-1.8	+	102.0	-3.0	101.0
C=C(C)CSc1nc2sc3c(c2c(=O)n1-c1ccc(OC)cc1)CCN(C)C3	0.7	+	103.0	12.0	115.0
CC(=O)Nc1ccc(NC(=O)COc2ccc(S(=O)(=O)N3CCCC3)cc2)cc1	-4.7	i	101.0	-3.0	101.0
O=C(NCc1cn(-c2ccccc2)nc1-c1ccccc1)c1cccc([N+](=O)[O-])c1	-1.5	i	101.0	8.0	114.0
